From PubChem
EPAC2 agonist: EPAC2 (human) agonism; EPAC2 activation, biochemical qHTS; response scale: 100% = 6.5 mM cAMP response; Potency, µM (top dose mostly 154 µM), for the others: top-dose activation, actives largely listed as activators; 0.079% of 360,000 active; AID 720711; further: nearly all actives have a fitted effect of over 50% in size
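Fluorescence exchange assay: 100 nM EPAC2 with 250 nM RAP1B-BODIPY-GDP and 50 uM GDP; compounds tested as a concentration-titration series (qHTS). Loss of Rap1-bound BODIPY-GDP fluorescence read at 480/540 nm; data normalized to 6.5 mM cAMP.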
EPAC1 antagonist: antagonists of human EPAC1; O95398; EPAC1 GEF assay, Rap1b-BODIPY-GDP exchange fluorescence; Potency, µM (highest dose often 115 µM), inactives show at the highest dose activity change, negative = inhibition, actives largely listed as inhibitors; 0.14% of 360,000 active; AID 720709;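 further: plate controls were vehicle for no effect and positive control for full effect; nearly all actives have a fitted effect of over 50% in size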
USP1 inh: blocks the human USP1/UAF1 deubiquitinase complex | recombinant USP1/UAF1, Ub-Rhodamine cleavage fluorescence | Potency, µM (series often up to 57.1 µM), inactives show top-dose activity change, negative = inhibition, usual class: inhibitors | 0.23% of 390,000 active; further: on the % scale 0 is the no-effect control and ±100 the full control effect; nearly all actives have a fitted effect of over 60% in size
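In this screen, compounds sit with the deubiquitinase complex (1nM) for 15 min at room temperature before Ub-Rho is added at 150nM final. Fluorescence rise is then followed for 6 reads every 60 seconds.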
EPAC2 antagonist: antagonists of human EPAC2; Q8WZA2; EPAC2 GEF exchange of Rap1B-BODIPY-GDP, fluorescence; Potency, µM (doses to about 114 µM), for the others: top-dose activity, negative = inhibition, most hits filed as inhibitors; 0.18% of 360,000 active; AID 720708; further: on the % scale 0 is the no-effect control and ±100 the full control effect; nearly all actives have a fitted effect of over 45% in size
12-LOX inh: blocks human arachidonate 12S-lipoxygenase. P18054. purified 12hLO, xylenol orange hydroperoxide absorbance. Potency, µM (titrated, usually from 108 µM), inactives show at the highest dose activity change, negative = inhibition, most hits filed as inhibitors. 1.1% of 580,000 active. AID 1671190; further: on the % scale 0 is the no-effect control and ±100 the full control effect
Target sequence (P18054 whole entry, looked up): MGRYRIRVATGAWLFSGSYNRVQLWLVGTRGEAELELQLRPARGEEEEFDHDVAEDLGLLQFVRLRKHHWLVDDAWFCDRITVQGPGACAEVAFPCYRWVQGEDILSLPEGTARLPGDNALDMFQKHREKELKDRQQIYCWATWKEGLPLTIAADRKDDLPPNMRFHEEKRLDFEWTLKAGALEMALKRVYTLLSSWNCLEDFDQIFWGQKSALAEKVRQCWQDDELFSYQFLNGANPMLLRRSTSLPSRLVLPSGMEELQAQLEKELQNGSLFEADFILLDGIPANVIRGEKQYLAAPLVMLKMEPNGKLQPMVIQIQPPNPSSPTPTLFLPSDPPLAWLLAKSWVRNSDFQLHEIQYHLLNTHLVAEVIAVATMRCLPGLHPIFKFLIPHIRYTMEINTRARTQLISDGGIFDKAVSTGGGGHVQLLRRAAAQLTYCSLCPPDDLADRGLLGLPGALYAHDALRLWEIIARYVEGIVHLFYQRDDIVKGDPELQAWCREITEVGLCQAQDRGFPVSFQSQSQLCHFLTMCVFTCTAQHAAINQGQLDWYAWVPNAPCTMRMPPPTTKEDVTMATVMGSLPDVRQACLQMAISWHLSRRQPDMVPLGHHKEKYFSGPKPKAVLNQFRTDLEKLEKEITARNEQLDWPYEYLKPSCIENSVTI
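Purified human 12hLO (150 nM final) in 25 mM Hepes, 0.01% Triton X-100, pH 7.0 was preincubated 15 min at room temperature with compound. Then 40 uM arachidonic acid was added, 30 min. Hydroperoxide was read by Fe-XO absorbance ratio 573/405 nm.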
EPAC1 agonist: EPAC1 (human) agonism | O95398 | EPAC1 agonist qHTS, biochemical assay; response scale: 100% = response to 6.5 mM cAMP | Potency, µM (series often up to 154 µM), for the others: top-dose activation, usual class: activators | 0.073% of 360,000 active; further: nearly all actives have a fitted effect of over 60% in size
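Normalized to 6.5 mM cAMP, activity reflects EPAC1-catalysed release of BODIPY-GDP from Rap1B, followed kinetically over 30 min at 480 nm excitation, 540 nm emission. Reaction contained 100 nM EPAC1, 250 nM Rap1B-BODIPY-GDP, 50 uM GDP.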
An asterisk follows results filed as active; ? = inconclusive; nt = no result given; ! = not active in a repeat; [ ] = dose if it differs, or a comment. Only some compounds are listed: those with a hit (about 1.3% of all), similar ones and a draw of the others. The call rests on the fitted dose curve; in most records, active means well fitted curve in the direction sought with a large enough effect; inconclusive means small, poorly fitted or top-dose-only effect, or another doubt; inactive means no such curve, though single readings can be large; an effect the other way counts as inactive or inconclusive. Potency means the concentration at half of the fitted maximal effect.

SMILES	EPAC2 agonist	EPAC1 antagonist	USP1 inh	EPAC2 antagonist	12-LOX inh	EPAC1 agonist
COCCN=C1Sc2nc3c(C)cccc3cc2CN1Cc1ccco1	9%	2%	-24%	1%	32µM*	2%
CC(C)(C)C1CCCCC1NCc1cccc(C#N)c1 (centres undefined)	nt	nt	nt	nt	-32%	nt
Cc1ccn2c(=O)cc(CSc3ccccc3NS(=O)(=O)c3ccc(C(C)C)cc3)nc2c1	nt	nt	nt	nt	4%	nt
CN(CCC#N)c1ccc(/C=N/NC(N)=S)cc1	nt	nt	nt	nt	18µM*	nt
O=S(=O)(c1ccc2oc(Nc3cc(F)cc(F)c3)nc2c1)N1CCCCC1	nt	nt	nt	nt	11%	nt
CCOc1cc(CNc2ccc3c(c2)CCC3)ccc1O	2%	4%	-21%	4%	-17%	4%
O=C(O)Cn1ccc2cc(OCCc3cccc(-c4ccc(Cl)cc4)c3)cnc21	nt	nt	nt	nt	45µM*	nt
Cc1nn(-c2ccccc2)cc1C(c1c(N)[nH]c(=S)[nH]c1=O)c1c(N)[nH]c(=S)[nH]c1=O	4%	25%	0%	3%	6.3µM*	8%
COc1ccc(OC)c(-n2c(N)c(C(=O)NCC3CCCO3)c3nc4ccccc4nc32)c1 (centres undefined)	3%	-13%	-15%	-6%	?	8%
COc1cccc(C2C(C(=O)c3ccc(C)o3)=C(O)C(=O)N2c2cc(C)on2)c1 (centres undefined)	-9%	6%	-15%	-14%	50µM*	11%
Cc1[nH]n(-c2ccccc2)c(=O)c1/C=N/NC(=O)c1cccc(F)c1	5%	3%	-9%	7%	35µM*	1%
Clc1ccc(-c2cc3ccccc3nc2N2CCOCC2)cc1	7%	-28%	-13%	56µM*	-2%	9%
Cc1cccc2c(-c3ccccc3)cc(=O)[nH]c12	4%	-11%	-15%	6%	0%	-12%
Cc1ccc([N+](=O)[O-])cc1S(=O)(=O)Nc1ccc(O)c(Sc2ncn[nH]2)c1	0%	-10%	-7%	-1%	?	-13%
Cc1ccc(NC(=O)CSc2nc3cc([N+](=O)[O-])ccc3o2)cc1C	nt	nt	nt	nt	40µM*	nt
Oc1[nH]c2ccc(Br)cc2c1N=Nc1ccc(F)cc1	-170%	?	?	71µM*	-15%	-129%
O=c1cccccc1NCc1ccccc1	-3%	6%	-13%	1%	-8%	9%
N#CCC(=O)NCC1CCCO1 (centres undefined)	nt	nt	nt	nt	9%	nt
Nc1nccnc1C(=O)NCc1ccc2c(c1)OCCO2	nt	nt	nt	nt	-1%	nt
CN(C)/C=C/C(=O)c1cnc(-c2ccc(Cl)cc2)s1	-3%	-13%	-16%	18%	32µM*	2%
Nc1nc(COC(=O)c2ccc(Cl)cc2)nc2ccccc12	nt	nt	nt	nt	5%	nt
COCCCn1c(C23CC4CC(CC(C4)C2)C3)n[nH]c1=S	8%	-32%	-2%	-14%	?	5%
COc1ccc(C(=O)Nc2nc(-c3ccc([N+](=O)[O-])cc3)c(-c3ccc(OC)cc3)s2)cc1	100µM*	457%	?	136%	-11%	112µM*
Cc1cc(=S)[nH]c2c(C)cccc12	-10%	-8%	-11%	-5%	1.1µM*!	4%
O=C(NC(=S)Nc1ccc2c(c1)OCO2)c1ccccc1	-2%	5%	-16%	-2%	73%	8%
SMILES	EPAC2 agonist	EPAC1 antagonist	USP1 inh	EPAC2 antagonist	12-LOX inh	EPAC1 agonist
Cc1cc(=O)n(CC(=O)NC(C)c2ccccc2)c2c1c(C)nn2C (centres undefined)	nt	nt	?	nt	50µM*	nt
O=C(O)CSc1ccc2c(c1)OCCO2	nt	nt	nt	nt	-11%	nt
Cc1ccc(C(=O)NCC2CCCN2S(=O)(=O)c2ccc(C)cc2)cc1 (centres undefined)	4%	-4%	0%	-14%	4%	6%
CC(=O)N(C)/C=C1\Sc2ccccc2C1=O	10%	11%	-15%	16%	35µM*	3%
O=C(c1ccc(F)cc1)C1CCN(C(=O)N2CCOCC2)CC1	5%	-3%	-16%	-2%	0%	4%
CC(C)C[C@H]1CCC[C@H](CC(C)C)[N+]1(C)C	nt	nt	nt	nt	14µM*	nt
Cc1ccc(NS(=O)(=O)c2ccc(C(=O)NNC(=O)c3ccccc3O)cc2)cc1	3%	-8%	-17%	-4%	45µM*	8%
O=C(Cc1nc2ccccc2[nH]c1=O)c1ccccc1	?	3%	32µM*	32%	-7%	1%
Cc1ccc(-n2sc3ccccc3c2=O)cc1	1%	-6%	-17%	13%	1.1µM*	-9%
CCCN1CCc2c(sc(NC(=O)c3ccc(S(=O)(=O)N(C)c4ccccc4)cc3)c2C(N)=O)C1	112µM*	5%	?	0%	nt	19%
CCn1cc(C(=O)NC(=S)Nc2ccccc2Br)cn1	13%	-1%	-21%	-9%	28µM*	12%
COc1cc(NC(=S)Nc2ccccn2)cc(OC)c1	8%	-23%	-22%	-1%	32µM*	4%
Cc1csc(NC(=O)c2occc2-c2ccccc2)n1	nt	nt	nt	nt	-21%	nt
c1coc(-c2nc(-c3ccco3)c(-c3ccco3)nc2-c2ccco2)c1	-1%	?	?	7%	?	6%
NNc1nc2ccc(Cl)cc2s1	-8%	-13%	-15%	-5%	7.1µM*	2%
Cc1ccn2c(NC3CCCC3)c(-c3cccs3)nc2c1	27%	4%	?	-21%	32µM*	13%
COc1ccc(-c2noc([C@@H]3CCCN3C(=O)c3ccc(C#N)cc3)n2)cc1OC	nt	nt	nt	nt	25µM*	nt
CCN(CC)S(=O)(=O)c1ccc(Cl)c(C(=O)Nc2cccc3cccnc23)c1	nt	nt	nt	nt	34%	nt
CCOC(=O)C(=NC1CCS(=O)(=O)C1)NNc1ccccc1Cl (centres undefined)	1%	-11%	-21%	5%	13µM*	-1%
Cc1ccc(S(=O)(=O)c2nc(Nc3ccccc3)sc2Cl)cc1	20%	-6%	-20%	-12%	-14%	3%
NC(=S)NNc1ccc(Cl)c(Cl)c1	6%	-24%	-9%	-4%	16µM*	-4%
COc1ccc(-n2c(SCC(=O)Nc3cc(Cl)ccc3OC)nc3c(c2=O)SCC3)cc1	nt	nt	nt	nt	-3%	nt
Fc1cccc(Cc2c(-c3ccco3)nc3c4ccccc4ccn23)c1	16%	-6%	nt	-9%	0%	12%
CC(=O)Nc1cc(OC(C)=O)c2nonc2c1OC(C)=O	8%	?	4µM*	4%	-22%	-4%
COC(=O)[C@]1(Sc2ccc(C)cc2)CC(=O)N[C@@H]1c1ccco1	15%	-14%	nt	1%	?	-9%
O=C(N[C@@H]1CN(Cc2ccc3cc[nH]c3c2)C[C@H]1CO)c1ccccc1	nt	nt	nt	nt	28µM*	nt
COc1ccc(/C=C2/C(=O)N(c3nc4ccccc4s3)N=C2CSc2ccc(Cl)cc2)cc1	5%	?	-16%	3%	5µM*	-2%
